Experimental data as given in PubChem BioAssay (NCI).
The panel holds about 83,000 compounds, 20% with a hit somewhere; the sample as a whole holds those more often.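 In brief: 96-well plates, 48 h treatment, single concentration, percent growth endpoint.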 Calls of active or inactive are those of the source. How the source made its calls: active means growth percent below 10; inactive means the rest.

Experiments:
Experiment in all cases: NCI-60 one-dose screen, 48 h (100 = growth as untreated, 0 = no growth, -100 = all killed)
Conditions in all cases: 10 µM
[1] = system: NCI-H23 lung
[2] = system: NCI-H226 lung
[3] = system: NCI-H322M lung
[4] = system: HOP-62 NSCLC
[5] = system: NCI-H460 lung
[6] = system: HOP-92 NSCLC
[7] = system: NCI-H522 lung
[8] = system: A549/ATCC NSCLC
[9] = system: 786-0 renal
[10] = system: COLO 205 colon
[11] = system: DU-145 prostate
[12] = system: MALME-3M melanoma
[13] = system: MDA-MB-231 breast
[14] = system: RXF 393 renal
[15] = system: SF-268 CNS
[16] = system: SF-295 CNS
[17] = system: SF-539 CNS
[18] = system: UACC-257 melanoma
[19] = system: M14 melanoma
[20] = system: K-562 leukemia

Measured: growth

O=C1CCC(N2Cc3c(C#CCCCNC(=O)c4ccc(NC(=O)[C@@H]5NC6(CCCCC6)[C@@]6(C(=O)Nc7cc(Cl)ccc76)[C@H]5c5cccc(Cl)c5F)cc4)cccc3C2=O)C(=O)N1 (some centres undefined)
inactive: [1] 74.4% | [2] 24.1% | [3] 77.5% | [4] 72.7% | [5] 33.1% | [6] 39.3% | [7] 70.3% | [8] 34.5% | [9] 48.4% | [10] 70.5% | [11] 82.1% | [12] 17.7% | [13] 52% | [14] 46.3% | [15] 70.3% | [16] 54.8% | [17] 35.1% | [18] 60.5% | [19] 50.1%

CCOC(=O)C1=C(N)N(c2ccc(Cl)cc2)C2=C(C(=O)CC(C)(C)C2)C1c1ccc(N2CCOCC2)cc1 (centres undefined)
inactive: [1] 105% | [2] 93.6% | [3] 95.4% | [4] 118% | [5] 94% | [6] 92.9% | [7] 89.3% | [8] 90% | [9] 89.4% | [10] 99.8% | [11] 99% | [12] 93.9% | [13] 87.3% | [14] 98.6% | [15] 89.7% | [16] 89.3% | [17] 100% | [18] 106% | [19] 103%

O=C1Nc2cc(Cl)ccc2/C1=C/c1cccc(OCc2ccc(Br)cc2F)c1
inactive: [1] 28.5% | [2] 37.4% | [3] 54% | [4] 11.1% | [8] 29.7% | [9] 17.9% | [12] 33.8% | [18] 45.9%
active: [5] 0.927% | [6] 6.98% | [7] -2.73% | [10] 3.13% | [11] 4.44% | [20] 1.92% | [14] -15.1% | [15] 9.99% | [16] 5.06% | [17] -6.14% | [19] -32.6%

CC(=O)Nc1nc(-c2ccc(N3CCN(C)CC3)c(NS(=O)(=O)c3ccc(C(F)(F)F)cc3)c2)cs1
active: [6] 9.58% | [9] -62.5% | [14] -47% | [17] -86.4% | [19] -3.51%
inactive: [1] 55.8% | [2] 40.1% | [3] 88.2% | [4] 63.7% | [5] 31.3% | [7] 11.4% | [8] 55.5% | [10] 36% | [11] 23.3% | [12] 38.1% | [13] 24.2% | [15] 41.1% | [16] 46% | [18] 49.5%

O=C(CSc1ccc(-c2ccc(Cl)cc2)nn1)Nc1ccc(Cl)c(C(F)(F)F)c1
active: [20] 9.36%
inactive: [1] 73.6% | [2] 76.1% | [3] 89.1% | [4] 57.4% | [5] 98.6% | [6] 75.8% | [7] 55.1% | [8] 70.5% | [9] 80.6% | [10] 74.8% | [11] 80% | [12] 54.1% | [14] 71.1% | [15] 73.7% | [16] 56.3% | [17] 60.7% | [18] 67.7% | [19] 50.6%

O=C(c1ccc([N+](=O)[O-])c([N+](=O)[O-])c1O)n1[nH]c(=O)c2ccccc2c1=O
inactive: [1] 50.5% | [2] 82.1% | [3] 85.8% | [4] 75.5% | [5] 44.8% | [6] 78.6% | [7] 54.8% | [8] 77.6% | [9] 97.7% | [10] 124% | [11] 25.4% | [20] 12.8% | [12] 71.7% | [14] 66.7% | [15] 76.9% | [16] 90.9% | [17] 66.6% | [18] 79.9% | [19] 78.6%

NC1=NC(c2ccccc2Cl)N=C(Nc2nn[nH]n2)N1 (centres undefined)
inactive: [1] 106% | [2] 105% | [3] 111% | [4] 108% | [5] 108% | [6] 95.3% | [7] 102% | [8] 103% | [9] 103% | [10] 116% | [11] 106% | [20] 100% | [12] 101% | [14] 113% | [15] 101% | [16] 101% | [17] 103% | [18] 106% | [19] 106%

Cc1nc2c(cnn2-c2ccccc2)c(=O)n1-c1ccc(NC(=O)c2ccc(F)cc2)cc1
inactive: [1] 50.2% | [2] 56.2% | [3] 86.1% | [4] 64.6% | [5] 54.4% | [6] 85.2% | [7] 63.9% | [8] 54.6% | [9] 82.5% | [10] 62.3% | [11] 80.7% | [20] 27.2% | [12] 68.4% | [14] 79.1% | [15] 88.9% | [16] 39.6% | [17] 85.5% | [18] 31.8% | [19] 62.9%

O=C(c1ccc(-n2c(=O)[nH]c3ccccc3c2=O)cc1)N1CCOCC1
inactive: [1] 116% | [2] 99.6% | [3] 98.7% | [4] 134% | [5] 109% | [6] 99.8% | [7] 101% | [8] 119% | [9] 99.5% | [10] 110% | [11] 105% | [12] 97.5% | [13] 95.5% | [14] 127% | [15] 88.1% | [16] 102% | [17] 93.8% | [18] 127% | [19] 99.3%

CN1CCc2c(sc3ncnc(N/N=C/c4cn(-c5ccccc5)nc4-c4ccc(Br)cc4)c23)C1
active: [1] 8.68% | [10] 5.81%
inactive: [2] 81.2% | [3] 33.5% | [4] 54.6% | [5] 18.7% | [6] 71.8% | [7] 54.7% | [8] 25.3% | [9] 65.7% | [11] 56.2% | [20] 18.5% | [12] 29.5% | [14] 83.6% | [15] 67.2% | [16] 72.9% | [17] 15.7% | [18] 29.9% | [19] 19.4%

COc1ccc(-c2nc(S(=O)(=O)c3ccccc3)c(S(C)(=O)=O)o2)cc1
inactive: [2] 74.5% | [3] 101% | [4] 96.7% | [5] 75.9% | [8] 88.7% | [15] 61.8% | [16] 87.3%
active: [1] 3.05% | [6] -60.8% | [7] -97.2% | [9] -16.9% | [10] -85.6% | [11] -92.8% | [12] -92.7% | [13] -76.2% | [14] -90.8% | [17] -95.9% | [18] -38.6% | [19] -24%

CC(=O)Nc1nc(-c2ccc(N3CCN(C)CC3)c(NS(=O)(=O)c3cccc4c(N(C)C)cccc34)c2)cs1
active: [12] -35.6% | [16] -58.7% | [18] -6.28% | [19] -57.5%
inactive: [1] 58.1% | [2] 75.5% | [3] 64.7% | [4] 69.7% | [5] 58.9% | [6] 50.6% | [7] 59.6% | [8] 71.3% | [9] 34.4% | [10] 47.4% | [11] 76.2% | [13] 65% | [14] 19.6% | [15] 78.5% | [17] 16%

Cc1cccc2cc(-c3cc(-c4ccccc4)nc(=O)[nH]3)c(Cl)nc12
inactive: [1] 88.7% | [2] 75.7% | [3] 89.9% | [4] 109% | [5] 80.7% | [6] 77.1% | [7] 87.7% | [8] 96.4% | [9] 91.6% | [10] 119% | [11] 91.7% | [20] 44.3% | [12] 96.6% | [14] 88.3% | [15] 96.3% | [16] 76% | [17] 78.1% | [18] 99.7% | [19] 98.6%

c1ccc(C(=C(c2ccc(OCCN3CCCCC3)cc2)c2ccc(OCCN3CCCCC3)cc2)C2CCCC2)cc1
active: [1] -81% | [2] -15.5% | [4] -10.9% | [5] -55.4% | [6] -61% | [7] -42.2% | [8] -17.9% | [9] -33.3% | [10] -92.6% | [11] -45.2% | [12] -95.2% | [13] -94.4% | [15] -61% | [16] -63.8% | [17] -96.4% | [18] -34.2% | [19] -44.4%
inactive: [3] 39.8% | [14] 29.1%

Nc1nc(-c2ccccc2)cc(-c2cc3ccccc3nc2Cl)n1
inactive: [1] 89.3% | [2] 78.1% | [3] 96.7% | [4] 89.4% | [5] 81.5% | [6] 73.1% | [7] 89.4% | [8] 91% | [9] 89.7% | [10] 110% | [11] 81.5% | [20] 20% | [12] 88.4% | [14] 85.2% | [15] 88.3% | [16] 78.6% | [17] 78.5% | [18] 97.8% | [19] 84.2%

Cc1ccc(-c2ccc(SCC(=O)Nc3ccc(Cl)c(C(F)(F)F)c3)nn2)cc1
active: [7] -1.27% | [10] -11% | [20] 4.76% | [14] -32.5% | [17] -35.1% | [19] 2.2%
inactive: [1] 30% | [2] 65.6% | [3] 90.1% | [4] 30% | [5] 13.8% | [6] 72.7% | [8] 40.4% | [9] 35.1% | [11] 23.9% | [12] 38.7% | [15] 38.6% | [16] 13.2% | [18] 57.6%
